Measurements reported in PubChem BioAssay (NCI).
Several values for one entry are separate records, joined by “and”; a condition that tells them apart may be missing. Identical values can stand only once. Compounds without any hit were thinned out: in the full panel of roughly 83,000, 20% have a hit.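 Percent growth is the endpoint: 0 to 100 indicates growth inhibition (40 means 60% inhibition), 0 means no net growth, and negative values indicate cell death.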 Activity calls are given as the source filed them. Rule for the calls: active = growth percent below 10; inactive = the rest.

Key:
Test in all cases: NCI-60 one-dose screen, 48 h (100 = growth as untreated, 0 = no growth, -100 = all killed)
Details in all cases: 10 µM unless noted
NCI-H23 lung = test system: NCI-H23 lung
NCI-H226 lung = test system: NCI-H226 lung
NCI-H322M lung = test system: NCI-H322M lung
HOP-62 NSCLC = test system: HOP-62 NSCLC
NCI-H460 lung = test system: NCI-H460 lung
HOP-92 NSCLC = test system: HOP-92 NSCLC
NCI-H522 lung = test system: NCI-H522 lung
A549/ATCC NSCLC = test system: A549/ATCC NSCLC
786-0 renal = test system: 786-0 renal
COLO 205 colon = test system: COLO 205 colon
DU-145 prostate = test system: DU-145 prostate
K-562 leukemia = test system: K-562 leukemia
MALME-3M melanoma = test system: MALME-3M melanoma
MDA-MB-231 breast = test system: MDA-MB-231 breast
RXF 393 renal = test system: RXF 393 renal
SF-268 CNS = test system: SF-268 CNS
SF-295 CNS = test system: SF-295 CNS
SF-539 CNS = test system: SF-539 CNS
UACC-257 melanoma = test system: UACC-257 melanoma
M14 melanoma = test system: M14 melanoma

Row | Compound | growth (NCI-H23 lung) | growth (NCI-H226 lung) | growth (NCI-H322M lung) | growth (HOP-62 NSCLC) | growth (NCI-H460 lung) | growth (HOP-92 NSCLC) | growth (NCI-H522 lung) | growth (A549/ATCC NSCLC) | growth (786-0 renal) | growth (COLO 205 colon) | growth (DU-145 prostate) | growth (K-562 leukemia) | growth (MALME-3M melanoma) | growth (MDA-MB-231 breast) | growth (RXF 393 renal) | growth (SF-268 CNS) | growth (SF-295 CNS) | growth (SF-539 CNS) | growth (UACC-257 melanoma) | growth (M14 melanoma)
1 | COc1ccc(N(CC(=O)NCCC[Te]c2ccccc2)C(=O)c2ccccc2)cc1 | 0.588% (active) | 52.7% (inactive) | 4.82% (active) | 15.8% (inactive) | -1.52% (active) | -9.19% (active) | -9.72% (active) | 2.78% (active) | 75.3% (inactive) | 89.2% (inactive) | 66.6% (inactive) | 56.1% (inactive) | 129% (inactive) | 14.2% (inactive) | 133% (inactive) | 39.2% (inactive) | -7.61% (active) | 31.4% (inactive) | 95.4% (inactive) | 32.1% (inactive)
2 | C=C[Se]CC(=O)/C=C/c1ccccc1 | 70.1% (inactive) | 98% (inactive) | 6% (active) | 13% (inactive) | 12.8% (inactive) | 104% (inactive) | 89.2% (inactive) | 32.3% (inactive) | 102% (inactive) | 109% (inactive) | 87.5% (inactive) | 93.9% (inactive) | 97.5% (inactive) | 94.3% (inactive) | 114% (inactive) | 94.8% (inactive) | 3.93% (active) | 95.2% (inactive) | 92.7% (inactive) | 73.5% (inactive)
3 | Cc1c(C)c(N)c(C)c(C)c1N | 79.2% (inactive) | 98.5% (inactive) | 87.6% (inactive) | 90.6% (inactive) | 39.8% (inactive) | 97.5% (inactive) | 40.8% (inactive) | 79.6% (inactive) | 107% (inactive) | 91.9% (inactive) | 6.41% (active) | 97.8% (inactive) | 93.2% (inactive) | 83.2% (inactive) | 84.1% (inactive) | 91.5% (inactive) | 85.4% (inactive) | 108% (inactive) | 92.9% (inactive) | 98.7% (inactive)
4 | Cc1nnc([S-])o1.[Au+].c1ccc([PH+](c2ccccc2)c2ccccc2)cc1 | 61.5% (inactive) | 114% (inactive) | 88.4% (inactive) | 121% (inactive) | 86% (inactive) | -9.28% (active) | -81.1% (active) | 76.4% (inactive) | 38.8% (inactive) | 55.4% (inactive) | 62.4% (inactive) | 12.8% (inactive) | 48.1% (inactive) | 61.4% (inactive) | -53.8% (active) | 43.4% (inactive) | 92.1% (inactive) | 67.8% (inactive) | 27.9% (inactive) | 31.8% (inactive)
5 | CC1=C([Te]c2ccccc2)C(=O)c2ccccc2C1=O | -33.9% (active) | -52.1% (active) | -22.8% (active) | -49.5% (active) | -57.7% (active) | -53.8% (active) | -15.3% (active) | -66.1% (active) | -46.2% (active) | -83.6% (active) | -53.4% (active) | 14.7% (inactive) | -49.5% (active) | -24.6% (active) | -35.5% (active) | -18.1% (active) | -34.5% (active) | -71.4% (active) | -26.2% (active) | -22.1% (active)
6 | Cc1cc(C(C)(C)C)ccc1O | 90.9% (inactive) | 92.2% (inactive) | 104% (inactive) | 102% (inactive) | 105% (inactive) | 94.4% (inactive) | 102% (inactive) | 104% (inactive) | 111% (inactive) | 107% (inactive) | 104% (inactive) | 103% (inactive) | 104% (inactive) | 118% (inactive) | 102% (inactive) | 97.3% (inactive) | 110% (inactive) | 111% (inactive) | 100% (inactive) | 102% (inactive)
7 | C[C@]12CCc3sc(Nc4ccc(F)cc4F)nc3C1=CC[C@@H]1[C@@H]2CC[C@]2(C)C(=O)CC[C@@H]12 | 66.2% (inactive) | 84.2% (inactive) | 84.5% (inactive) | 87.1% (inactive) | 60.9% (inactive) | 77.1% (inactive) | 42.6% (inactive) | 61.7% (inactive) | -27.7% (active) | 54.3% (inactive) | 24% (inactive) | 2.15% (active) | 69.5% (inactive) | 76.1% (inactive) | 5.6% (active) | 70.7% (inactive) | 51% (inactive) | 49.6% (inactive) | 71.9% (inactive) | 57.8% (inactive)
8 | COc1cc(C=C2C(=O)NC(=O)NC2=O)ccc1O | 98.1% (inactive) | 96.1% (inactive) | 117% (inactive) | 100% (inactive) | 108% (inactive) | 113% (inactive) | 96.9% (inactive) | 102% (inactive) | 99.7% (inactive) | 109% (inactive) | 124% (inactive) | 109% (inactive) | 136% (inactive) | 96.5% (inactive) | 84.4% (inactive) | 106% (inactive) | 101% (inactive) | 101% (inactive) | 87.6% (inactive) | 101% (inactive)
9 | COc1ccc2c(c1)c(-c1nc(-c3cn(C)c4ncccc34)cs1)cn2CCCCN1CCOCC1 | 78.4% (inactive) | 70.1% (inactive) | 65.9% (inactive) | 30.9% (inactive) | -31.9% (active) | 47.9% (inactive) | 3.68% (active) | 48.3% (inactive) | -71.7% (active) | -91.7% (active) | 46.8% (inactive) | -41% (active) | -59.5% (active) | 5.75% (active) | 0.734% (active) | 52.8% (inactive) | -48.5% (active) | 30.8% (inactive) | 63.5% (inactive) | -66.9% (active)
10 | C[C@]12CC[C@H]3[C@@H](CC=C4c5nc(N)sc5CC[C@@]43C)[C@@H]1CC[C@@H]2O | 98.4% (inactive) | 97.1% (inactive) | 108% (inactive) | 100% (inactive) | 96% (inactive) | 105% (inactive) | 89.7% (inactive) | 94.5% (inactive) | 100% (inactive) | 113% (inactive) | 103% (inactive) | 95.2% (inactive) | 107% (inactive) | 111% (inactive) | 99.4% (inactive) | 97.1% (inactive) | 100% (inactive) | 98.5% (inactive) | 92.6% (inactive) | 98.7% (inactive)
11 | O=C(CBr)OCCOC(=O)CBr | 84.7% (inactive) | 109% (inactive) | 97.7% (inactive) | 109% (inactive) | 95% (inactive) | 114% (inactive) | -74.6% (active) | 92.8% (inactive) | 24.4% (inactive) | 104% (inactive) | 84.2% (inactive) | 62.5% (inactive) | 76.3% (inactive) | 80.6% (inactive) | -7.57% (active) | 89.9% (inactive) | 104% (inactive) | 112% (inactive) | 83.1% (inactive) | 81% (inactive)
12 | N#CC(C#N)=Cc1cccc(F)c1 | 102% (inactive) | 103% (inactive) | 104% (inactive) | 95.2% (inactive) | 105% (inactive) | 130% (inactive) | 99.4% (inactive) | 100% (inactive) | 103% (inactive) | 115% (inactive) | 105% (inactive) | 96.8% (inactive) | 110% (inactive) | 109% (inactive) | 110% (inactive) | 99.7% (inactive) | 105% (inactive) | 105% (inactive) | 107% (inactive) | 107% (inactive)
13 | CC[C@H](C)[C@H](NC(=O)CN(C)C)C(=O)N(C)[C@H](C[C@@H](OC(C)=O)c1nc(C(=O)NC23C4C5C2C2C3C4C52C(=O)OC)cs1)C(C)C (stereo not given in full) | 21.3% (inactive) | 31.7% (inactive) | 42.2% (inactive) | 19.4% (inactive) | 3.35% (active) | 66.1% (inactive) | 24.1% (inactive) | 21.3% (inactive) | 31.3% (inactive) | -7.69% (active) | 2.37% (active) | 7.65% (active) | 35.1% (inactive) | 1.39% (active) | 2.8% (active) | 21.1% (inactive) | 9.98% (active) | -1.99% (active) | 49.2% (inactive) | -35.8% (active)
14 | CN(C)[C@@H]1C(=O)C(C(N)=O)=C(O)[C@@]2(O)C(=O)C3=C(O)c4c(O)ccc(Cl)c4[C@@](C)(O)[C@H]3C[C@@H]12 | 99.6% (inactive) and 88.6% (inactive) | 93.3% (inactive) and 95.3% (inactive) | 84.8% (inactive) and 105% (inactive) | 90.3% (inactive) | 88.9% (inactive) and 101% (inactive) | 75.7% (inactive) and 11.8% (inactive) | 79.4% (inactive) and 32.7% (inactive) | 97% (inactive) | 91.3% (inactive) and 71.2% (inactive) | 92.8% (inactive) and 97.8% (inactive) | 103% (inactive) | 109% (inactive) and 93.8% (inactive) | 79.3% (inactive) and 80.7% (inactive) | 103% (inactive) and 98% (inactive) | 96.1% (inactive) and 94.3% (inactive) | 94.8% (inactive) and 98.9% (inactive) | 90.1% (inactive) and 103% (inactive) | 93.3% (inactive) and 92.1% (inactive) | 108% (inactive) and 106% (inactive) | 79.8% (inactive) and 92.6% (inactive)
15 | O=CC1(c2ccccc2)CCN(Cc2ccccc2)CC1 | 101% (inactive) | 98.2% (inactive) | 105% (inactive) | 112% (inactive) | 110% (inactive) | 97.3% (inactive) | 105% (inactive) | 95.4% (inactive) | 108% (inactive) | 109% (inactive) | 106% (inactive) | 105% (inactive) | 105% (inactive) | 104% (inactive) | 115% (inactive) | 99.6% (inactive) | 99% (inactive) | 106% (inactive) | 99.5% (inactive) | 98.8% (inactive)
